Compound activity: PubChem, National Center for Advancing Translational Sciences (NCATS)
TDP1 cell CPT – qHTS for Inhibitors of human tyrosyl-DNA phosphodiesterase 1 (TDP1): qHTS in cells in presence of CPT | chicken DT40 Tdp1-/-;hTDP1 cells + 20 nM CPT, ATP luminescence, 48 h | Potency, µM (series often up to 46.2 µM), for the others: at the highest dose activity change, negative = growth inhibition, hits mostly inhibitors | 420,000 tested, 12% active | AID 686979, 2013; also: potency is read from the fitted curve at half-maximal effect; nearly all actives have a fitted effect of over 55% in size
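Chicken DT40 Tdp1-/- cells stably complemented with human TDP1 were seeded at 400 cells/well in medium containing 20 nM camptothecin, exposed to pin-transferred compounds, and grown at 37 °C for at least 48 hr. Viability was read as ATP luminescence.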
ELG1 repair inh – qHTS screen for small molecules that inhibit ELG1-dependent DNA repair in human embryonic kidney (HEK293T) cells expressing luciferase-tagged ELG1. AID 504467, 2011. Potency, µM (doses to about 46.1 µM), without a hit: at the highest dose activity change, negative = inhibition, usual class: inhibitors. 330,000 tested, 2.3% active. HEK293T ELG1-luciferase reporter, luminescence, 16 h; DNA damage induced by 5-fluorouridine; also: potency is read from the fitted curve at half-maximal effect; nearly all actives have a fitted effect of over 55% in size
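HEK293T cells expressing luciferase-tagged ELG1 (2,000/well) received 5-Fluorouridine plus compound or DMSO for 16 hr at 37 °C. Luciferase was read by ONE-Glo luminescence after 30 min at room temperature.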
DT40 TDP1 no CPT – qHTS for Inhibitors of human tyrosyl-DNA phosphodiesterase 1 (TDP1): qHTS in cells in absence of CPT | DT40 Tdp1-/- hTDP1 cells, no CPT, ATP luminescence, 48 h | Potency, µM (top dose mostly 46.2 µM), inactives show at the highest dose activity change, negative = growth inhibition, actives largely listed as inhibitors | 420,000 tested, 15% active; also: potency is read from the fitted curve at half-maximal effect; nearly all actives have a fitted effect of over 55% in size
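Growth kinetics read by CellTiter-Glo luminescence after ≥48 hr at 37 °C. Cells: DT40 Tdp1-/- stably carrying human TDP1, 400 per well, compound exposure in the absence of CPT (DMSO vehicle).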
IL-1B inflam inh – qHTS for Inhibitors of Inflammasome Signaling: IL-1-beta AlphaLISA Primary Screen. THP-1 LPS/ATP IL-1B secretion, AlphaLISA, 16 h; hits give low values. activity change, % at 57.5 µM. 360,000 tested, 4.7% active; in the data active = activity change below about -50%; inconclusive = mostly about -30% to -49%
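Secreted IL-1B measured by AlphaLISA bead assay after 16 h compound exposure of THP-1 cells; compounds (final up to 57.5 uM) added 1 h before LPS (250 ng/mL) and ATP (1.25 mM) stimulation; lower signal means less secretion.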
HT1080-NT tox – qHTS for induction of synthetic lethality in tumor cells producing 2HG: qHTS for the HT-1080-NT fibrosarcoma cell line; HT-1080-NT fibrosarcoma viability, CellTiter-Glo ATP luminescence, 48 h; Potency, µM (highest dose often 46.1 µM), for the others: at the top dose activity, negative = less viability, actives largely listed as cytotoxic; 360,000 tested, 1.6% active;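 also: NT is the 2HG producing partner of a matched IDH1 knockdown line; potency is read from the fitted curve at half-maximal effect; 0% = DMSO-treated cells and -100% = media-only wells without cells; nearly all actives have a fitted effect of over 55% in size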
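HT-1080-NT fibrosarcoma cells (2HG-overproducing), 750 cells/well in RPMI with 5% FBS, dosed after 2 h and incubated 48 h at 37C. CellTiter-Glo luminescence normalized to DMSO and no-cell wells; concentration-response curves fitted and classed.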
HT1080 IDH1KD tx – qHTS for induction of synthetic lethality in tumor cells producing 2HG: qHTS for the HT-1080-IDH1KD cell line; HT-1080 IDH1 knockdown viability, ATP luminescence, 48 h; Potency, µM (doses to about 46.1 µM), for the others: at the top dose activity, negative = toxicity, most hits filed as cytotoxic; 360,000 tested, 2% active;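 also: potency is read from the fitted curve at half-maximal effect; 0% = DMSO wells and -100% = cell-free medium wells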
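After a 2 h attachment period, IDH1KD HT-1080 cells took pin-transferred compound for 48 h at 37 °C; ATP-based luminescence after 10 min room-temperature reagent incubation reported viability.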
* marks the source's active call; other numbers are inactive results; i = inactive; ? = inconclusive; / = no result given; [ ] = dose if it differs, or a comment. Sampled rows, rich in hits. Any-hit rate of the full collection: about 19%. Unless noted, calls follow the shape of the dose curve; as a rule, active = well fitted curve in the direction sought with a large enough effect; inconclusive = small, poorly fitted or top-dose-only effect, or another doubt; inactive = no such curve, though single readings can be large; an effect the other way counts as inactive or inconclusive. Unless noted, % is scaled to controls: 0 for no effect and ±100 for the full control effect.

SMILES | TDP1 cell CPT | ELG1 repair inh | DT40 TDP1 no CPT | IL-1B inflam inh | HT1080-NT tox | HT1080 IDH1KD tx
CC1CCN(c2ccc3nnc(CCC(=O)N4CCN(c5ccccc5F)CC4)n3n2)CC1 | 23µM* | ? | 15µM* | -12 | 0% | 13%
COc1ccc2nc3n(c(=O)c2c1)-c1ncccc1C(=O)NC3Cc1ccccc1 (stereo unspecified) | 12% | / | ? | ? | 2% | 2%
COc1cc(-c2noc(C)c2C#Cc2nccn2C)cc(OC)c1OC | 16µM* | ? | 13µM* | -26 | ? | ?
CC1(C)C2CCC1(C)C(NC(=O)COC(=O)c1ccc(S(C)(=O)=O)c([N+](=O)[O-])c1)C2 (stereo unspecified) | 5µM* | / | 5.6µM* | / | / | /
CC(=O)c1ccc(Nc2cc(C)nc3c(C)cc(C)cc23)cc1 | 4.6µM* | ? | 4.6µM* | -95* | 9.2µM* | 8.2µM*
CN(/N=C/c1cccnc1)c1cnc2ccccc2n1 | -28% | ? | ? | 10 | 3% | -11%
CCOc1ccc2[nH]c3nc(SCC(=O)NC4CC4)nnc3c2c1 | ? | 1% | ? | 55 | 4% | 5%
C[N+](C)(C)C(Cc1c[nH]c2ccccc12)C(=O)[O-] (stereo unspecified) | / | 4% | / | / | / | /
COc1ccc(OCCSc2ccc(S(=O)(=O)N3CCCC3)cn2)cc1 | ? | 24% | ? | -1 | 1%[9.24 µM] | -22%
CC1CC(C)CN(C(=O)c2ccc(S(=O)(=O)N3CC(C)CC(C)C3)cc2)C1 (stereo unspecified) | 23µM* | ? | 18µM* | -77* | -12% | -1%
Cc1ccc(S(=O)(=O)N2[C@@H](c3ccccc3F)C(C(=O)O)=CC[C@H]2c2ccc3c(c2)OCO3)cc1 | 0% | 9% | -10% | 29 | 4% | 0%
Cc1ccc2c(c1)C(=O)N1[C@H]3c4cc(Cl)ccc4OC[C@@H]3[C@H](c3ccccc3)[C@]1(C)C(=O)N2 | ? | -17% | 16µM* | -29 | -26% | ?
Cc1ccc(C(C)C)c(OCCCn2ccnc2C)c1 | 16µM* | -11% | 29µM* | -16 | -11% | -1%
COc1ccc(-c2cccc3c2OC(CNC(=O)c2ccccc2-n2cccn2)C3)nn1 (stereo unspecified) | -15%[9.04 µM] | / | ? | / | / | /
Cn1cccc1C(=O)N1CCC2(CC1)CCN(c1ccccn1)CC2 | ? | / | 15µM* | / | / | /
Cc1nn(CC(=O)Nc2ccccc2F)c(=O)c2c(C)n(-c3ccc(Cl)cc3)nc12 | 23µM* | / | ? | / | / | /
COCCCNC(=S)N1CCC(C(=O)c2ccc(Cl)cc2)CC1 | -65% | ? | -69% | -12 | -23% | -25%
OCc1ccccc1-c1cccc2nccn12 | ? | / | ? | 0 | 28% | 14%
Cc1ccc(Nc2ncc3c(=O)[nH][nH]c(=O)c3n2)cc1 | 8% | / | -3% | 18 | 1% | 1%
Cc1ccc(C(=O)Nc2nnc(COCCO)s2)cc1 | -17% | / | 13% | 22 | 18% | 14%
O=C(C1CCCCC1)N1C[C@H](n2cc(C3CC3)nn2)[C@@H](O)C[C@@H]1c1ccc(Cl)cc1 | -18% | / | -29% | 22 | -2% | 11%
O=C(c1ccc(C(F)(F)F)cc1)N1CCC(=O)N(C(CO)Cc2ccccc2)CC1 (stereo unspecified) | ? | / | ? | 29 | 10% | 0%
